Source: PubChem (National Center for Advancing Translational Sciences (NCATS))
FMDV inh – antivirals against foot and mouth disease virus; Potency, µM (titrated, usually from 57.9 µM), for the others: at the highest dose activity change, negative = inhibition, usual class: inhibitors; actives 1.2% (n = 410,000); FMDV antiviral cell-based qHTS; AID 1159524; calls by dose curve; tested in HEK293T cells; note: read-out not given here; potency is the fitted concentration of half-maximal effect; % is set by controls: 0 for no effect and ±100 for the full control effect; nearly all actives have a fitted effect of over 45% in size
Sm TGR inh – blocks Schistosoma mansoni thioredoxin glutathione reductase | Q962Y6 | purified TGR, DTNB reduction, TNB absorbance 405 nm | Potency, µM (titrated, usually from 114 µM), without a hit: at the highest dose activity change, negative = inhibition, most hits filed as inhibitors | actives 3% (n = 360,000) | AID 485364; active = well fitted inhibition curve with a large enough effect; inconclusive = small, poorly fitted or top-dose-only effect; inactive = no such curve, though single readings can be large or run the other way; note: potency is the fitted concentration of half-maximal effect; % is set by controls: 0 for no effect and ±100 for the full control effect; nearly all actives have a fitted effect of over 60% in size
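First, TGR (20 nM dispensed) and NADPH were mixed with compound. Second, a 15 min room-temperature incubation followed. Third, further NADPH and then DTNB were added to start the reaction. Finally, TNB absorbance was monitored kinetically.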
Shiga toxin inh – Shiga toxin inhibition | AID 2315 | Vero cells, Shiga toxin protein synthesis inhibition reporter | actives 9.2% (n = 290,000) | inhibition, % at 38.7 µM; in the data active = inhibition mostly above about 28%, no sharp cut-off; inactive = mostly below about 43%; note: 0% is about no effect
Cycloheximide cs – counter-screen for Shiga toxin inhibitors: cycloheximide protein synthesis inhibition; cell reporter, cycloheximide protein synthesis inhibition counterscreen; max response, %; actives 12% (n = 300,000); AID 2314; in the data active = max response mostly above about 13%, no sharp cut-off; inactive = mostly below about 14%; note: read at 38.3 µM for the half of the compounds with a filed dose; 0% is about no effect
Numbers without * were called inactive; [ ] = another dose, or the depositor's remark. Rows were chosen to be rich in hits. Some 12% of all compounds tested hit in one or more screens of this group.

How did COc1ccc(-c2cc(C(=O)N3CCN(c4ncccn4)CC3)c3ccccc3n2)cc1 do in these assays?
FMDV inh: 12%; Sm TGR inh: 13%

How did COc1ccccc1/C=C/CN1CCN(Cc2ccc(C)o2)C(CCO)C1 (stereo not given) do in these assays?
FMDV inh: -14%; Sm TGR inh: 45µM*; Shiga toxin inh: -3; Cycloheximide cs: -2

How did Cc1ccc2nc(-c3ccc(NC(=O)CSc4ccccc4)cc3)[nH]c2c1 do in these assays?
Sm TGR inh: -1%; Shiga toxin inh: active; Cycloheximide cs: 33*

What do the screens show for `CCCSc1ncc(Cl)c(C(=O)Nc2nc3ccc(OCC)cc3s2)n1`?
FMDV inh: 47%; Sm TGR inh: 3%

Results for CCn1cc(C(=O)OCC(=O)Nc2cccc(Cl)c2C)c(=O)c2ccc(C)nc21 ?
FMDV inh: -15%; Sm TGR inh: 8%

How did Cc1ccc(NC(=O)c2ccc(OC(=O)COc3ccc(Cl)c(C)c3)cc2)cc1 do in these assays?
FMDV inh: inconclusive; Sm TGR inh: 3%; Shiga toxin inh: 96*; Cycloheximide cs: 49*

How did CC(Oc1ccc(Cl)cc1)C(=O)NCCN1C(=O)S/C(=C\c2cccnc2)C1=O (stereo not given) do in these assays?
FMDV inh: 40µM*; Sm TGR inh: -21%; Shiga toxin inh: -5; Cycloheximide cs: -2

How did O=C1c2ccccc2C(=O)N1CCOc1ccccc1Br do in these assays?
FMDV inh: 12%; Sm TGR inh: 6%; Shiga toxin inh: 73*; Cycloheximide cs: 42*

What do the screens show for `CCOC(=O)/C(C#N)=C/C=C1/C=CC=CN1C`?
FMDV inh: -4%; Sm TGR inh: -1%; Shiga toxin inh: 34; Cycloheximide cs: 27*

How did O=C(O)c1cc([N+](=O)[O-])ccc1NCc1ccccn1 do in these assays?
FMDV inh: 7%; Sm TGR inh: -27%

Results for COc1ccccc1CN1CC(C(=O)N(C)Cc2ccc(C)o2)CCC1=O (stereo not given) ?
FMDV inh: 17%; Sm TGR inh: 20µM*; Shiga toxin inh: 98; Cycloheximide cs: 22*

What do the screens show for `CNC(=O)c1ccsc1NC(=O)c1ccc(Cl)s1`?
FMDV inh: -4%; Sm TGR inh: -9%; Shiga toxin inh: -4; Cycloheximide cs: -3

How did COc1ccc(SCC(=O)c2cc(C)c(OC(=S)N(C)C)c(C)c2)cc1 do in these assays?
FMDV inh: -1%; Sm TGR inh: -8%; Shiga toxin inh: 67; Cycloheximide cs: 48*

What do the screens show for `CC1=NN(C(N)=S)C(=O)C1N=Nc1ccccc1C` (stereo not given)?
FMDV inh: 15%; Sm TGR inh: -6%; Shiga toxin inh: 38; Cycloheximide cs: 11

How did COc1ccc(C2C=C(c3ccc(C)cc3)Nc3c(C(=O)Nc4ccccc4)cnn32)cc1 (stereo not given) do in these assays?
FMDV inh: -3%; Sm TGR inh: -4%

What do the screens show for `CCc1cc(C(=O)NNC(=S)Nc2cc(C)ccc2C)cs1`?
FMDV inh: 17%; Sm TGR inh: -20%; Shiga toxin inh: 20; Cycloheximide cs: 5

Results for O=C1c2ccccc2C(=O)N1CC(O)COc1ccccc1Cl (stereo not given) ?
FMDV inh: 51%; Sm TGR inh: 9%; Shiga toxin inh: 91*; Cycloheximide cs: 45*

What do the screens show for `Cc1ccc(C(=O)NCCc2nnc3ccc(SCC(=O)N4CCCC4)nn23)cc1`?
FMDV inh: -7%; Sm TGR inh: -7%; Shiga toxin inh: 53*; Cycloheximide cs: 42*

What do the screens show for `COc1cccc(C2C(=O)N(C3CCCCC3)CC(=O)N2CCc2ccc(OC)c(OC)c2)c1` (stereo not given)?
FMDV inh: -10%; Sm TGR inh: 11%

Results for O=C(Cc1cccs1)NCc1cccc(CNC(=O)Cc2cccs2)c1 ?
FMDV inh: -2%; Sm TGR inh: -8%; Shiga toxin inh: -11; Cycloheximide cs: -3

What do the screens show for `COc1cc(OC)c2c(-c3cccc(-c4cccc(C)c4)c3)cc(=O)oc2c1`?
FMDV inh: inconclusive; Shiga toxin inh: inactive; Cycloheximide cs: 5

How did COc1ccc(-c2cc(C(=O)Nc3nc4ccccc4s3)c3ccccc3n2)cc1OC do in these assays?
FMDV inh: 0%; Sm TGR inh: 11%; Shiga toxin inh: 43*; Cycloheximide cs: 16*

What do the screens show for `Cc1ccc(C(=O)Nc2ccc3c(c2)OCO3)cc1S(=O)(=O)N1CCOCC1`?
FMDV inh: 11%; Sm TGR inh: 2%; Shiga toxin inh: 107*; Cycloheximide cs: 29*

How did Cc1ccc(-c2nc(C)sc2CC(=O)NCc2ccco2)cc1 do in these assays?
FMDV inh: -5%; Sm TGR inh: 22µM*; Shiga toxin inh: 21; Cycloheximide cs: 1

What do the screens show for `COc1ccc(-c2nnc(SCC(=O)NCc3ccccc3)nc2-c2ccc(OC)c(OC)c2)cc1OC`?
FMDV inh: -3%; Sm TGR inh: -9%

How did COc1ccc(CCn2nc(C)c([N+](=O)[O-])c2C)cc1 do in these assays?
FMDV inh: 10%; Sm TGR inh: -4%; Shiga toxin inh: 83*; Cycloheximide cs: 30*

What do the screens show for `CNC(=S)N/N=C(\C)c1cccc(C(F)(F)F)c1`?
FMDV inh: 14%; Sm TGR inh: -1%; Shiga toxin inh: -7; Cycloheximide cs: -3

How did CCCCc1nc2cc(C(=O)N3CCNC(=O)C3)ccc2o1 do in these assays?
FMDV inh: 2%; Sm TGR inh: 7%; Shiga toxin inh: 1; Cycloheximide cs: 14*

What do the screens show for `Cn1nc(C(=O)Nc2sc3c(c2C#N)CCCC3)ccc1=O`?
FMDV inh: 13%; Sm TGR inh: 5%; Shiga toxin inh: 67; Cycloheximide cs: 27*

Results for O=C1CC(c2ccccc2)Sc2ccccc2N1Cc1ccc(F)cc1 (stereo not given) ?
FMDV inh: inconclusive; Sm TGR inh: 6%

Results for CC(C)c1ccc(C2c3c(-c4ccccc4O)n[nH]c3C(=O)N2Cc2ccncc2)cc1 (stereo not given) ?
FMDV inh: -22%; Sm TGR inh: 3%

What do the screens show for `O=C(OCc1nc2ccccc2s1)c1ccccc1O`?
FMDV inh: 26%; Sm TGR inh: -16%; Shiga toxin inh: 58*; Cycloheximide cs: 67*

Results for Clc1ccc(CNCCc2ccc3c(c2)OCO3)cc1 ?
FMDV inh: 17%; Sm TGR inh: 0%; Shiga toxin inh: -3; Cycloheximide cs: 2

What do the screens show for `Cc1cc(C(=O)c2ccccc2)c(NC(=O)CN2CCOCC2)s1`?
FMDV inh: -9%; Sm TGR inh: -6%; Shiga toxin inh: -7; Cycloheximide cs: -1

How did COc1ccccc1N1CCN(/N=C/c2ccc([N+](=O)[O-])cc2)CC1 do in these assays?
FMDV inh: 25%; Sm TGR inh: 13%; Shiga toxin inh: 13; Cycloheximide cs: 21*

What do the screens show for `Cn1c(Cc2ccccc2)nnc1SCC(=O)N1CCCCC1`?
FMDV inh: 15%; Sm TGR inh: -3%; Shiga toxin inh: -1; Cycloheximide cs: -3

How did COc1ccc(C2C3C=CCC(c4cccc(-c5ccc(N(C)C)cc5)c4)C3C(=O)N2Cc2ccccc2)cc1Cl (stereo not given) do in these assays?
Shiga toxin inh: 22; Cycloheximide cs: 22

What do the screens show for `Cc1ccc(-n2c3nc(=O)[nH]c(=O)c-3cc3c(C)nn(-c4ccccc4)c32)cc1C`?
FMDV inh: -1%; Sm TGR inh: -13%

What do the screens show for `COc1cc(C)ccc1OCc1cc(C(=O)NCc2ccncc2)no1`?
FMDV inh: 30%; Sm TGR inh: -25%; Shiga toxin inh: 107*; Cycloheximide cs: 59*
